Tested on: EGFR
Details: concentration: 1 μM, replicates: in singlicate; n = 1
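Note: KINOMEscan kinase panel screen.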

SMILES	%Inh
Cl.Cn1ccc(-c2cccc(Nc3ccnc4cc(-c5nccs5)ccc34)c2)n1 [GW525701]	11%
Nc1nc(-c2ccccn2)c(-c2ccnc3ccccc23)s1 [GW548057]	16%
CC(C)N1CCC(n2cnc(-c3ccc(F)cc3)c2-c2ccnc(N)n2)CC1 [SB-223132]	10%
Fc1cccc(COc2ccc(Nc3ncnc4cc[nH]c34)cc2Cl)c1	100%
Cc1cc(N2CCC(NS(=O)(=O)c3ccc(F)cc3)CC2)nc(Nc2cccc(C#N)c2)n1.O=C(O)C(F)(F)F [GSK1653537]	50%
C[C@H]1CC[C@@H](C(=O)Nc2ccccc2)CN1c1cc(-c2ccc3c(N)n[nH]c3c2)nc(N)n1 [GSK2283293]	30%
CC(C)(C)c1ccc(-n2cnc3c(N)ncnc32)cc1 [SKF-97263]	38%
Cc1ccc(NC(=O)c2cccc(C#N)c2)cc1-c1ccc(C(=O)Nc2ccncc2)cc1 [GSK1398463]	36%
Cn1ccc2ncnc(Oc3ccc(NC(=O)Nc4cccnc4)c(Cl)c3)c21	20%
COc1ccc(NC(=O)c2ccc(-c3cc(-c4nnc(C)o4)ccc3C)cc2)cc1 [GW595885]	14%
CS(=O)(=O)CCNCc1ccc(-c2ccc3ncnc(Nc4ccc(OCc5ccccc5)c(Cl)c4)c3c2)o1.Cl [GW574783]	100%
CSc1ccc(NC2=C(c3ccccc3Cl)C(=O)NC2=O)cc1 [SB-342411]	18%
CCn1c(-c2ccncc2)nc2cnccc21 [SB-735216]	0%
